Calls of active or inactive are those of the source.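 Rule for the calls, unless noted: active = fluorescence slope higher than the sample average by over 3 SD (cut at about -0.22 in these data, passing the limit was not always enough); inactive = the rest.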

Assay [1] can be described thus: inhibitors of TNFa-induced NFkB p65 translocation, primary screen, imaging, HUVEC, MLSMR starter and 10KST1 sets (AID 438;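 active = inhibition above 20% together with a positive visual image hit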;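 note: compound added about 3h40 before a 20 min TNFalpha stimulation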;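 for inhibition: signal is the nuclear over cytoplasmic p65 intensity ratio per well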). The conditions noted are these: HUVEC TNFa-induced p65 nuclear translocation; cell count: measured here: nuclei count (cytotoxicity indicator), at 2.08 µM; inhibition: at 2 µM, stronger effect = higher value, 0% TNFa-plus-vehicle, 100% no-TNFa wells.
The nature of assay [2]: reduction of polyQ htt aggregates in cells – imaging, exon1htt(103Q)mCFP cells, high-content imaging, primary screen (AID 483;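 active = visual image review flags a hit and inhibition of aggregation exceeds 20%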;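 note: compound exposure lasted 3 days before fixation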;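 for nuclei count: percent of the per-plate median nuclei count of sample wells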). Particulars: exon1htt(103Q)mCFP cell line, aggregate imaging, at 2 µM; inhibition of aggregation: stronger effect = higher value; nuclei count: measured here: cell count, toxicity.
A short description of assay [3]: endothelial E-selectin expression blockers – imaging, HUVEC, immunofluorescence, MLSMR starter and 10KST1 sets, primary screen (AID 487;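 active = visually confirmed hit in the image check and inhibition above 20%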;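 for inhibition: signal is fraction of cell area covered by stained E-selectin grains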;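 for nuclei count: 100% = median nuclei count of all wells on the same plate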). The conditions noted are these: HUVEC TNFalpha-induced E-selectin immunofluorescence imaging, at 2 µM; inhibition: stronger effect = higher value; nuclei count: measured here: cell number, toxicity.
The target in assay [4] is Voltage-gated potassium channel subunit beta-2 (Rattus norvegicus) (UniProt P62483). As to the kind of experiment: inhibitors of rat Kvbeta2 reductase activity – biochemical, NADPH fluorescence, primary screen (AID 622).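 Note: slope of raw intensity against log time taken from 70 to 1610 s.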 Particulars: recombinant KvBeta, 4-cyanobenzaldehyde reduction, at 10 µM, stronger effect = higher value.
Assay [5] shares this target. The experiment in a line: enhancers of rat Kvbeta2 NADPH turnover – biochemical, NADPH fluorescence, primary screen (AID 623;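 active = NADPH fluorescence slope more negative than the mean of all samples by about 3 SD, 99.7% confidence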;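 note: fluorescence intensity change per second fitted from 20 to 320 s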). Particulars: Recombinant KvBeta, NADPH fluorescence decrease slope, 10 min; at 10 µM; stronger effect = lower value.
Assay [6] has as its target Alpha-2C adrenergic receptor (Homo sapiens) (UniProt P18825). As to the kind of experiment: compounds altering alpha2C-coupled GIRK flux – cell-based, HEK293 alpha2C/GIRK1/2, thallium flux, primary screen (AID 624;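 active = fluorescence slope after compound addition differing from the mean of all screened samples at 99.7% confidence, in either direction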;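 note: slope of fluorescence ratio to pre-addition baseline per second over 15 to 24 s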). The conditions noted are these: thallium flux BTC fluorescence, at 10 µM, actives lie on both sides.
The nature of assay [7]: inhibitors of larval lipid processing in zebrafish, primary screen, whole organism, PED6 fluorescence, gall bladder and intestine (AID 686;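 active = a full or partial loss of lipid-probe fluorescence in the fish gall bladder, intestine or both, judged by eye; inactive = no fluorescence loss, or compound toxic to the fish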;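 note: larvae 5 to 7 days old with five fish per well; signal comes from phospholipase A2 cleavage of quenched PED6 carried via bile; overnight exposure to compound and PED6 before scoring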). The conditions noted are these: Zebrafish larvae PED6 lipid processing, fluorescence scoring; screened at 20 µM (by protocol).
A short description of assay [8]: loss of swimming-algae plug formation – whole organism, Chlamydomonas reinhardtii, WT vs cilia-less mutant, absorbance, 96-well, primary screen (AID 463189;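 active = inhibition at or above 50% relative to wild type and mutant plate controls; inactive = inhibition below 50%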;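 note: 0% = wild type cc124 cells in DMSO and 100% = ciliumless bld1 mutant cells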). The conditions noted are these: Chlamydomonas reinhardtii gravitaxis, OD600 absorbance, 2 days; at 10 µM; stronger effect = higher value.
The nature of assay [9]: blockers of RIG-like receptor reporter activation – cell-based, Sendai virus stimulus, luciferase, 10K MLSCN set, TLR/RLR signaling modifier project, primary screen (AID 602276;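 active = inhibition at or above 50% at 10 µM; inactive = inhibition below 50%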;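 note: firefly luciferase from ISG56 promoter only with Renilla not read in this screen; 0% = Sendai virus plus DMSO and 100% = medium plus DMSO without virus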). The conditions noted are these: HEK293 RL24 IRF3 luciferase reporter, at 10 µM, stronger effect = higher value. A general note: A reporter such as luciferase makes a cellular process visible.
The nature of assay [10]: TLR3 IRF3 reporter activation blockers – cell-based, poly I:C stimulus, luciferase, 10K MLSCN set, primary screen (AID 602277;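 active = inhibition of the reporter signal at or above 50%; inactive = inhibition below 50%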). Particulars: HEK293-TLR3 RL24 IRF3 luciferase reporter, at 10 µM, stronger effect = higher value.
Assay [11] can be described thus: Primary imaging screen for DUSP6 inhibitors that restore phospho-Erk in transfected HeLa cells, chemical complementation (AID 609;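 active = compounds giving at least 50% inhibition in the cell-based MKP-3 phosphatase rescue imaging test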;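 for inhibition: phospho-Erk level distribution per well compared with pooled transfected vehicle control wells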). The conditions noted are these: HeLa MKP-3 transfected, phospho-Erk imaging KS statistic, at 10 µM, cells stimulated with TPA for 15 min.
The target in assay [12] is Dual specificity protein phosphatase 6 (Homo sapiens) (UniProt Q16828). The description is as above. Particulars: HeLa MKP-3 transfected, phospho-Erk imaging KS statistic; at 10 µM; stronger effect = higher value; cells stimulated with TPA for 15 min.
In assay [13] the target is Muscarinic acetylcholine receptor M4 (Homo sapiens) (UniProt P08173). The experiment in a line: M4-linked GIRK flux change, two-sided – cell-based, HEK293 M4/GIRK, thallium flux, BTC-AM, M4 allosteric agonist project, primary screen (AID 625;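 active = fluorescence slope after compound addition differing from the mean of all tested samples at 99.7% confidence, mostly higher but some lower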;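 note: thallium influx through GIRK channels coupled to M4 in HEK293 cells with BTC-AM dye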). The conditions noted are these: at 10 µM, actives lie on both sides.
The mark [14] stands for this setting: measured here: cell density z-score.
Setting [15] is: measured here: nuclear c-Myc green intensity z-score.
The mark [16] stands for this setting: measured here: nuclear pErk red intensity z-score, stronger effect = higher value.

Alpha-2C adrenergic receptor (Homo sapiens), sequence (P18825 whole entry, looked up): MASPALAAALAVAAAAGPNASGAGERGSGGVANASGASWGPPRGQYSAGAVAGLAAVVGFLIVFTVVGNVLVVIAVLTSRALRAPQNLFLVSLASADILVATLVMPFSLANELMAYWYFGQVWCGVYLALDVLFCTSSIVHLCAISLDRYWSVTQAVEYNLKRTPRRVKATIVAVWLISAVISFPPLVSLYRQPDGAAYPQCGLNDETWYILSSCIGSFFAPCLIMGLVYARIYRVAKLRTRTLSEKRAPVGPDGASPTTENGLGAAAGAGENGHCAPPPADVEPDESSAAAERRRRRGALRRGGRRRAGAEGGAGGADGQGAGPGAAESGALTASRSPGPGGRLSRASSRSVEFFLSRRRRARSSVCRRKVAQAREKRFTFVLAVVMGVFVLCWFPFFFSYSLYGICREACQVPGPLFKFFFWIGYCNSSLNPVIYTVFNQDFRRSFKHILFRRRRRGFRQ
Voltage-gated potassium channel subunit beta-2 (Rattus norvegicus), sequence (P62483 whole entry, looked up): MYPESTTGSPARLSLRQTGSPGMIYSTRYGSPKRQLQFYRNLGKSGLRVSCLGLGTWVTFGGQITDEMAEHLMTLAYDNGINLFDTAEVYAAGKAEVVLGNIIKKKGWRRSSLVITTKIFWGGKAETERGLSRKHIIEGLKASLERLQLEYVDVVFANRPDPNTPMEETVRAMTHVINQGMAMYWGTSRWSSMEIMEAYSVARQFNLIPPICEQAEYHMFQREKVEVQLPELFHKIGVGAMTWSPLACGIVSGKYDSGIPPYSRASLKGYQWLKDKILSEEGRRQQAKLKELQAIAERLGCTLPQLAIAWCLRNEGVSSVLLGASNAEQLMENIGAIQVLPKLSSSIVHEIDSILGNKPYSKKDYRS
Dual specificity protein phosphatase 6 (Homo sapiens), sequence (Q16828 whole entry, looked up): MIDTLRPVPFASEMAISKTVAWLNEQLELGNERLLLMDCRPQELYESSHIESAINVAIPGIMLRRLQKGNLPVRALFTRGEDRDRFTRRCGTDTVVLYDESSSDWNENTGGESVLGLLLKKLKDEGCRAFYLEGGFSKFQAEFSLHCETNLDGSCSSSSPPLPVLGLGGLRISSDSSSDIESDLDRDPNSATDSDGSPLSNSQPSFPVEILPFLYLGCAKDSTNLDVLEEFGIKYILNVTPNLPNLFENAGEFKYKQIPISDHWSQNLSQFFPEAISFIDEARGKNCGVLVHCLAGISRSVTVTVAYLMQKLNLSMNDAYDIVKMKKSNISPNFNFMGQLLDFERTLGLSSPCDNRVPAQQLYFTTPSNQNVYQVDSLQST
Muscarinic acetylcholine receptor M4 (Homo sapiens), sequence (P08173 whole entry, looked up): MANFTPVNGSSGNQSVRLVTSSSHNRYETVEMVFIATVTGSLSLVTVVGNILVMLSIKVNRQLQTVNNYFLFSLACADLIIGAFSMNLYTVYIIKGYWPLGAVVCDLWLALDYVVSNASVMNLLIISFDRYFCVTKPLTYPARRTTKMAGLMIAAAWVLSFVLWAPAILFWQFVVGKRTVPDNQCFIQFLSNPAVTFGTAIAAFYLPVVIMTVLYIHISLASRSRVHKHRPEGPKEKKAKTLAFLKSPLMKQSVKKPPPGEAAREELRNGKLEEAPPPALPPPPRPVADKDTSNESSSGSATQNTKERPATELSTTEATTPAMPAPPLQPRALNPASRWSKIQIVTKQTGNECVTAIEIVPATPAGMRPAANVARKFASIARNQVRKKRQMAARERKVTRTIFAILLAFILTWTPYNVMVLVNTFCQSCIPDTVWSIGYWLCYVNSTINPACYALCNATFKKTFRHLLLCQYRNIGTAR

Broadly, the inhibition is the change of the read-out against control, counted positive when it falls. With `Cc1cc(C)n(S(=O)(=O)Cc2ccccc2)n1`, in assay [1], the cell count came out at 495. Also, the inhibition in assay [1] is 0.8% (inactive); in [3], -49.2% (inactive); in assay [8], -10% (inactive); in assay [9], 15% (inactive); in assay [10], 14.8% (inactive). For the same compound, the inhibition of aggregation in [2] is -5.2% (inactive). The values for the nuclei count in assay [2] and in assay [3] were 100% and 105%, respectively. The fluorescence slope in assay [4] is -0.531 (inactive). In assay [5], the NADPH fluorescence slope is -1.7e-05 (inactive). The slope in assay [6] was 0.00447 (inactive). Moreover, the compound was classed as inactive in assay [7].
Consider `O=C(c1ccc2c(c1)OCCO2)N1CCCCC1`, for which the cell count in [1] is 580. In addition, the inhibition in assay [1] was -15% (inactive); in assay [3], -38.6% (inactive); in assay [8], -4.88% (inactive); in assay [9], 8.03% (inactive); in [10], 18.3% (inactive). Also, the inhibition of aggregation in assay [2] was -3.4% (inactive). In addition, the nuclei count in [2] came out at 106%; in [3], 122%. In addition, the fluorescence slope in assay [4] was -0.406 (inactive). In addition, the NADPH fluorescence slope in [5] is 1.1e-06 (inactive). Besides, the slope in [6] is 0.00377 (inactive).
Regarding `COc1cc2nc(N3CCN(C(=O)c4ccco4)CC3)nc(N)c2cc1OC`, in assay [1], the cell count was found to be 679. Further, the inhibition in [1] was 3% (inactive); in [3] it was -130% (inactive); in [12], 9.37% (inactive); in [8], -2.52% (inactive); in [9], -4.12% (inactive); in assay [10], 19.3% (inactive). The compound further yielded a nuclei count in assay [3] of 128%. The z-score in [11] (setting [14]) was 1.25; in assay [11] (setting [15]), -0.94; in assay [11] (setting [16]) it was -1.9. In assay [4], the fluorescence slope was -0.4 (inactive). The NADPH fluorescence slope in assay [5] is -1.8e-05 (inactive). Moreover, the slope in [6] is 0.00375 (inactive). In addition, the result in [7] was inactive.
On to `O=S(=O)(c1ccc2ccccc2c1)N(CC(O)CN1CCOCC1)c1ccccc1` (stereo not given), for which the cell count in [1] was determined as 576. Besides, the inhibition in assay [1] is -8.7% (inactive); in [3] it was -7.5% (inactive); in assay [12], 1.42% (inactive); in assay [8], 143% (active); in [9], 20.7% (inactive); in assay [10], 14.9% (inactive). For the same compound, the inhibition of aggregation in [2] was -10.4% (inactive). The values for the nuclei count in assay [2] and in assay [3] were 113% and 105%, respectively. Besides, the z-score in assay [11] (setting [14]) was 0.984; in assay [11] (setting [15]), 1.41; in assay [11] (setting [16]), -0.234. In addition, the results for the fluorescence slope in assay [4] and in assay [13] were -0.344 (inactive) and 0.00503 (inactive), respectively. Moreover, in [5], the NADPH fluorescence slope was -3.3e-05 (inactive). Also, the compound was called inactive in assay [7].
In the case of `Fc1ccc(-c2cnc[nH]2)cc1`, in assay [1], the cell count stood at 501. Further, the inhibition in [1] is 0.1% (inactive); in assay [3] it was -88.1% (inactive); in [12], 3.42% (inactive); in assay [8], -0.515% (inactive); in assay [9], -22.9% (inactive); in assay [10] it was -37.6% (inactive). Besides, the inhibition of aggregation in [2] was -41% (inactive). For the same compound, the nuclei count in assay [2] was 64.4%; in assay [3] it was 109%. In addition, the z-score in [11] (setting [14]) is -1.11; in assay [11] (setting [15]) it was 0.681; in assay [11] (setting [16]), -1.47. Besides, the values for the fluorescence slope in assay [4] and in assay [13] were -0.513 (inactive) and 0.00534 (inactive), respectively. Also, the NADPH fluorescence slope in [5] is -9.6e-05 (inactive). For the same compound, in [7], the call was inactive.
As for `Nc1ccc(S(=O)(=O)Nc2ncccn2)cc1`, in [1], the cell count stood at 603. Further, the inhibition is -1.5% (inactive) in assay [1]; -68.8% (inactive) in [3]; 5.79% (inactive) in [12]; -12.2% (inactive) in assay [8]; 15.1% (inactive) in [9]. Also, in assay [2], the inhibition of aggregation is -4.1% (inactive). The nuclei count was determined as 87.5% in assay [2] and 130% in assay [3]. For the same compound, the z-score in [11] (setting [14]) is 1.12; in assay [11] (setting [15]), -1.89; in [11] (setting [16]) it was 1.02. Also, the fluorescence slope in assay [4] is -0.5 (inactive). Moreover, the NADPH fluorescence slope in [5] is -6.3e-05 (inactive). The slope in assay [6] was 0.00507 (inactive). For the same compound, the call in [7] was inactive.

The record behind these values is PubChem BioAssay.
